# Data: PubChem BioAssay
# Results filed as inconclusive are left out. Calls of active or inactive are those of the source. Cut-off not given; nearly all actives show AC50 up to about 26 µM.
# Assay: viability loss in pontine glioma line – cell-based, SU-DIPG-XXV, MIPE5.0, CellTiter-Glo, qHTS, dose response (AID 1347065);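 further: cells exposed to compound for 48 hours before ATP readout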
# Settings: CellTiter-Glo ATP luminescence
Structure (SMILES),AC50,outcome
CNS(=O)(=O)Nc1nccc(Cc2c(C)c3ccc(Oc4ncccn4)cc3oc2=O)c1F,2.35 µM (active),–
CCCCCCCOc1ccc(CCC(N)(CO)CO)cc1C(F)(F)F,9.34 µM (active),–
CC1Oc2cc(cnc2N)-c2c(nn(C)c2C#N)CN(C)C(=O)c2ccc(F)cc21 (stereo not drawn),7.42 µM (active),–
COc1cc(C(=O)O)ccc1NC(=O)[C@@H]1N[C@@H](CC(C)(C)C)[C@](C#N)(c2ccc(Cl)cc2F)[C@H]1c1cccc(Cl)c1F,9.34 µM (active),–
CC(C)c1c2cc(-c3ccnc(NC4CCC(NC5CCOCC5)CC4)n3)ccc2nn1C (stereo not drawn),0.468 µM (active),–
CCc1cc2c(c(OCC(F)(F)F)c(C(=O)NC3CCN(C(=O)CO)CC3)n2C)c(=O)n1CC(=O)c1ccccc1,–,inactive
CCN(C(=O)c1ccccc1OC)c1cc2c(cc1N1CCNC[C@H]1C)n(C)c(=O)n2C,–,inactive
COc1cc(OC)cc(N2CCN(C(=O)Nc3nc4cc(F)ccc4nc3OC)CC2)c1,1.48 µM (active),–
CCOC(=N)c1nc2ccc3ncnc(Nc4cc(F)c(F)cc4Cl)c3c2s1,11.8 µM (active),–
CC[C@@H](C)Nc1cc(C(=O)NC2CC3CCC(C2)N3c2ccc(C(=O)C3CC3)cn2)c(C)cc1C(N)=O (stereo partly drawn),0.186 µM (active),–
Cc1cc(C(=O)Nc2cc(Nc3ccc4c(/C=C/c5ccccn5)n[nH]c4c3)ccc2F)n(C)n1,3.72 µM (active),–
COc1ccc(-c2cc(C(O)C3CCCCN3)c3ccccc3n2)cc1 (stereo not drawn),29.5 µM (active),–
CC(C)NC(=O)C1CCC(n2c(NC(=O)c3ccc(F)cc3)nc3ccc(CN4CCC(C(C)(C)O)CC4)cc32)CC1 (stereo not drawn),6.45 µM (active),–
